Measured values taken from PubChem BioAssay.
The source made the active and inactive calls.

Legend:
[1] = anti-His antibody binders, primary screen, artefact control for SMM control protein annotation, biochemical, small-molecule microarray, 635 nm fluorescence (AID 1128); conditions: anti-His Alexa647 antibody binding, higher = more signal;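 further: score merges feature fluorescence with signal-to-noise for each printed compound spot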
[2] = system: Human papillomavirus type 1a E7 protein (residues 1-88); assay: HPV1a E7 small-molecule binders, primary screen, biochemical, small-molecule microarray, residues 1-88, 635 nm (AID 1129); conditions: small-molecule microarray binding, fluorescence 635 nm; higher = more signal
[3] = target: Focal adhesion kinase 1 (Homo sapiens) (UniProt Q05397); assay: small-molecule microarray binders of FAK, primary screen, biochemical, 635/667 nm fluorescence, BSA, DTT (AID 1130); conditions: PTK2 binding, 635 nm fluorescence, higher = more signal;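 further: composite of spot emission at 667 nm and signal to noise over triplicate slides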
[4] = system: Fibrinogen (Alexa647-labelled); assay: fibrinogen binders on compound microarrays, profiling panel, artefact control for SMM control-protein annotation, biochemical, small-molecule microarray, 635/667 nm fluorescence (AID 1131); conditions: fibrinogen-A647 binding fluorescence, higher = more signal;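 further: z-score merges 667 nm fluorescence with per-spot signal-to-noise over triplicate slides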
[5] = target: Follistatin (Homo sapiens) (UniProt P19883); assay: follistatin binders on small-molecule microarrays, primary screen, biochemical, small-molecule microarray, 635/667 nm fluorescence (AID 1132); conditions: FST binding, 635 nm fluorescence, higher = more signal
[6] = target: Fibroblast growth factor 2 (Homo sapiens) (UniProt P09038); assay: FGF2 binders on small-molecule microarrays, primary screen, biochemical, small-molecule microarray, 635/667 nm fluorescence (AID 1133); conditions: small-molecule microarray binding, FGF2, fluorescence 635/667; higher = more signal
[7] = mitochondrial membrane potential change in A549 cells, profiling panel, cell-based, JC-1 fluorescence, basal, 24 h, 100 nL (AID 1138); conditions: higher = more signal;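 further: A549 lung adenocarcinoma cells under basal conditions with no added stimulus; test concentration not given here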
Lefty1 = Lefty1 binders on small-molecule microarrays, primary screen, biochemical, small-molecule microarray, 635/667 nm fluorescence (AID 1139); conditions: small-molecule microarray binding, fluorescence 635/667; higher = more signal
[8] = system: wheat germ agglutinin (Triticum aestivum), Alexa647-labelled; assay: wheat germ agglutinin binders on compound microarrays, profiling panel, artefact control for SMM control-protein annotation, biochemical, small-molecule microarray, 635/667 nm fluorescence (AID 1140); conditions: WGA-A647 binding, 635 nm fluorescence, higher = more signal;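 further: score merges 667 nm feature emission with signal to noise over triplicate slides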
[9] = target: Luciferin 4-monooxygenase (Photinus pyralis) (UniProt P08659); assay: firefly luciferase enzyme inhibitors, primary screen, biochemical, luminescence, purified enzyme, 2006 set (AID 1141); conditions: SteadyGlo luminescence, 30 min, higher = more signal, called active from +8 up or from −8 down;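 further: cell-free assay with purified firefly luciferase at 100 ng per well in PBS; test concentration not given here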
Sequence of Luciferin 4-monooxygenase (Photinus pyralis) (P08659 whole entry, looked up): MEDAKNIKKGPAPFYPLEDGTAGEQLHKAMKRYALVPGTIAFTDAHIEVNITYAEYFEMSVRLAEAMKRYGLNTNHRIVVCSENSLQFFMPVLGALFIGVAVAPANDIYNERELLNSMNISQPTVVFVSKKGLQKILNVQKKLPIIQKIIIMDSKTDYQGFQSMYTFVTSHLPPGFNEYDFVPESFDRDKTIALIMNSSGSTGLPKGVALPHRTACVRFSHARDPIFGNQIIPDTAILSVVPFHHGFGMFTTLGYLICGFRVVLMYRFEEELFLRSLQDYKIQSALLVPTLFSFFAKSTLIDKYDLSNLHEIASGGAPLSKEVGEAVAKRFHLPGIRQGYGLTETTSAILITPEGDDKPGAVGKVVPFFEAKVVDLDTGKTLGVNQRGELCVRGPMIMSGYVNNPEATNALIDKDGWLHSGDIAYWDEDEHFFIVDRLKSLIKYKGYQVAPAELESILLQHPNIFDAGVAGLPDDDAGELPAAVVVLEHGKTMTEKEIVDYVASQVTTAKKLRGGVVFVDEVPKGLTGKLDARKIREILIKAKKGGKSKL

Sequence of Focal adhesion kinase 1 (Homo sapiens) (Q05397 whole entry, looked up): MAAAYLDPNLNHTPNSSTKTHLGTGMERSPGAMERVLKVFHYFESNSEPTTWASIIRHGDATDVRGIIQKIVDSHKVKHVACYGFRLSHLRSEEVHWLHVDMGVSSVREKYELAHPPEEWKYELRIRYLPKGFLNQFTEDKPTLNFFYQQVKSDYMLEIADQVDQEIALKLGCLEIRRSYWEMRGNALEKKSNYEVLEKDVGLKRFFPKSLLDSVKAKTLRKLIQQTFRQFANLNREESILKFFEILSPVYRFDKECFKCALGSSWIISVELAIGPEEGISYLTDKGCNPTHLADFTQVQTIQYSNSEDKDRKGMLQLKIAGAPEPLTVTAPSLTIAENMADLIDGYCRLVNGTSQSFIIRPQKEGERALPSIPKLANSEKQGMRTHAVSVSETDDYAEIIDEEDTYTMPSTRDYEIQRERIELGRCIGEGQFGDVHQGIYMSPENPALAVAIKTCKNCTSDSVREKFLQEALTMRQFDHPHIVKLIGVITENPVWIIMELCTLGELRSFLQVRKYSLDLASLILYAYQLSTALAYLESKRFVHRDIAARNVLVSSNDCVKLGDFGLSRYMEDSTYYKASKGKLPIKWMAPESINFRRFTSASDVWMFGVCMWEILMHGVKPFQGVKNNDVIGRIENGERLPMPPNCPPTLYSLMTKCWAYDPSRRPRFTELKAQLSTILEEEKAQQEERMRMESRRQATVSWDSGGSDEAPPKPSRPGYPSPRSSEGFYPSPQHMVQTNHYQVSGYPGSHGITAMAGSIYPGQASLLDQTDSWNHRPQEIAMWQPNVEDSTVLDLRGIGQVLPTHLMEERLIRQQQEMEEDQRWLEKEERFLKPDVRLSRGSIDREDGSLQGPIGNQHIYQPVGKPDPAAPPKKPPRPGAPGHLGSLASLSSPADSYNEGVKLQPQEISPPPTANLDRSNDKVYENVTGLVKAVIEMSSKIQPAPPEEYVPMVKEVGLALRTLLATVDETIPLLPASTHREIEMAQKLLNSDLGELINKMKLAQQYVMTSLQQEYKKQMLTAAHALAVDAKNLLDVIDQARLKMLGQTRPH
Sequence of Follistatin (Homo sapiens) (P19883 whole entry, looked up): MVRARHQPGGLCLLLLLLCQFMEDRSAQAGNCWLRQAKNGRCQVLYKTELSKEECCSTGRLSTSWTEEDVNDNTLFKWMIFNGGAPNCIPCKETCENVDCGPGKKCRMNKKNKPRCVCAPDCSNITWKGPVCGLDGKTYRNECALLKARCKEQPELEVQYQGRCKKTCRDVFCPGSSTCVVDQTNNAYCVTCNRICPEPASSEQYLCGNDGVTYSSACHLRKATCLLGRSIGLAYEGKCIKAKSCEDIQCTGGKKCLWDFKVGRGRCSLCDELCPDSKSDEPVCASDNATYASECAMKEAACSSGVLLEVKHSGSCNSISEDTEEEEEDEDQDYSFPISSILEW
Sequence of Fibroblast growth factor 2 (Homo sapiens) (P09038 whole entry, looked up): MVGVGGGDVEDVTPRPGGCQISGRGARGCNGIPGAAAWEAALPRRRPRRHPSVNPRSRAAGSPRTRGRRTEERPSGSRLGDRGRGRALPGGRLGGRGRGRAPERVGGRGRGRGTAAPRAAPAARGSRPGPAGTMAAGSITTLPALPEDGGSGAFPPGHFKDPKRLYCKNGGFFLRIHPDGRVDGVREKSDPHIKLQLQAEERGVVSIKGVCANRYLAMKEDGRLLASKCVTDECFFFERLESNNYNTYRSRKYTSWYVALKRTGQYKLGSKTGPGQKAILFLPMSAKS

| Structure (SMILES) | composite z-score [1] | composite z-score [2] | composite z-score [3] | composite z-score [4] | composite z-score [5] | composite z-score [6] | z-score [7] | composite z-score (Lefty1) | composite z-score [8] | z-score [9] |
| --- | --- | --- | --- | --- | --- | --- | --- | --- | --- | --- |
| COCCOC(=O)N1C(=O)[C@@]2(c3cc(C#Cc4ccc(OC)cc4)ccc31)[C@H](c1ccc(OCCO)cc1)N1[C@H](c3ccccc3)[C@H](c3ccccc3)OC(=O)[C@H]1[C@@H]2C(=O)N1CCc2cc(OC)c(OC)cc2C1 | 0.512 | 1.08 | 0.272 | -0.122 | 1.25 | 1.24 | -1.35 | 1.13 | -0.12 | -0.584 (inactive) |
| COC(=O)c1c(CC[C@@H](CO)NC(=O)Nc2ncn[nH]2)oc(C(=O)Cc2ccccc2)c1C(=O)OC | 0.936 | 0.466 | 0.108 | 0.915 | 1.08 | 1.58 | -0.491 | 0.895 | 0.467 | 1.03 (inactive) |
| COc1ccc(C(O)C2C=CC3C(=O)N(c4ccccc4)C(=O)C3N2Nc2ccccc2)c2ccccc12 (stereo not given) | 2.08 | 1.12 | 0.592 | -0.833 | 0.037 | -0.702 | -0.284 | -0.0743 | 0.285 | -0.597 (inactive) |
| CC(C)NC(=O)[C@@H]1c2ccccc2C(=O)N(C2CCCCC2)[C@H]1c1ccc(CO)cc1 | 2.71 | 1.15 | 0.517 | 0.137 | 0.449 | 0.525 | 0.483 | -0.161 | 0.577 | 0.202 (inactive) |
| CCOC(=O)C=Cc1cccc(OC)c1O | 0.447 | -0.311 | -0.227 | 0.102 | -0.248 | -1.13 | -1.37 | -0.679 | 0.859 | -17.6 (active) |
| C[N+](C)(C)CCCCNC(=O)[C@H]1C[C@H]2C(=O)N3CCC[C@H]3C(=O)N2[C@H]1c1ccc(O)cc1 | 2.67 | -0.0698 | 0.446 | 0.228 | 1.46 | 1.81 | -0.515 | 1.49 | 0.282 | -0.679 (inactive) |
| C=CC[C@]1(C(=O)NCCN2CCOCC2)N=C(c2ccc(OCCCO)cc2)O[C@H]1c1ccccc1N=[N+]=[N-] | 1.5 | 1.16 | 0.0147 | 0.772 | 1.32 | 0.931 | 0.98 | -0.367 | 0.455 | -8.62 (active) |
| Cc1ccc(S[C@]2(C(=O)NCC(C)C)CC(=O)N(Cc3ccccc3)[C@@H]2c2ccc(CO)cc2)cc1 | -0.549 | -0.467 | -0.0956 | -1.2 | -0.795 | -0.42 | -0.254 | -1.4 | -0.282 | -0.766 (inactive) |
| COc1ccc(C#Cc2ccc3c(c2)[C@]2(C(=O)N3)[C@H](c3ccc(OCCO)cc3)N3[C@H](c4ccccc4)[C@H](c4ccccc4)OC(=O)[C@H]3[C@@H]2C(=O)Nc2nc3ccccc3s2)cc1 | 0.842 | 1.17 | 0.862 | 0.88 | 1.3 | 1.28 | -2.06 | 1.57 | 0.764 | -3.84 (inactive) |
| COc1ccccc1CN1C(=O)c2ccccc2[C@](Cc2ccccc2I)(C(=O)NC2CC2)[C@@H]1c1ccc(CO)cc1 | 1.74 | 1.26 | 0.646 | 0.987 | 1.32 | 1.55 | 1.16 | 1.16 | 0.52 | 0.985 (inactive) |
| O=C(NCC(O)CO)[C@]1(CCS(=O)(=O)c2ccccc2)N=C(c2ccc(OCCCO)cc2)O[C@@H]1c1ccccc1 (stereo not given in full) | 1.14 | 1.27 | 0.516 | 0.976 | 0.866 | -0.702 | 0.439 | -1.11 | 1.54 | 0.0334 (inactive) |
| CCCCCCCCCCC(O)C1C=CC2C(=O)N(c3ccccc3)C(=O)C2N1Nc1ccc([N+](=O)[O-])cc1 (stereo not given) | 0.774 | 1.22 | 0.525 | 0.992 | 0.8 | 0.378 | 2.09 | 0.371 | 0.56 | 1.86 (inactive) |
| CC(C)[Si]1(C(C)C)O[C@@H](c2ccccc2)c2cc(-c3ccc(-c4ccc(Cl)c(Cl)c4)o3)nc(CCc3ccccc3)c21 | -0.203 | -0.339 | -0.389 | -1.27 | -2.16 | -0.614 | -0.107 | -1.08 | -1.58 | -0.7 (inactive) |
